In PubChem BioAssay (NCI):
“And” between values parts separate entries of the source, which are not always exact repeats. Equal entries are not always repeated. About 83,000 compounds went through this panel and 20% of them were active in at least one assay; those are over-represented in the sample as a whole.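 A percent growth of 40 corresponds to 60% growth inhibition; 0 means no net growth; -100 means all cells died. Active threshold: below 10.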 The source made the active and inactive calls.

tested on: MDA-MB-468 breast; test: NCI-60 one-dose screen, 48 h (100 = growth as untreated, 0 = no growth, -100 = all killed); details: 10 µM unless noted

Row | Compound | growth
1 | COc1cc(C(=O)NNC(=O)c2ccccc2C(=O)O)cc(OC)c1OC | 48.6% (inactive)
2 | OCCOCC(F)(F)F | 106% (inactive)
3 | COc1cc(/C=N/NC(=O)c2cnn3c2NC(c2ccccc2)C3)cc(OC)c1OC (centres undefined) | 62.8% (inactive)
4 | CN1C(=O)/C(=C\c2nc([P+](c3ccccc3)(c3ccccc3)c3ccccc3)c(N3CCOCC3)o2)SC1=S | 10.1% (inactive)
5 | Nc1ccccc1SC1CC(=O)N(c2ccc(I)cc2)C1=O (centres undefined) | 121% (inactive)
6 | COc1cc(C2=NN(c3ccc(S(N)(=O)=O)cc3)C(c3ccc(Cl)cc3)C2)cc(OC)c1OC (centres undefined) | 38.3% (inactive)
7 | COc1ccc(-n2c(=O)c3ccccc3n(Cc3ccc(C(=O)NO)cc3)c2=O)cc1 | 3.21% (active)
8 | [2H]C([2H])([2H])Oc1ccc(F)cc1/C=C/C(=O)/C=C(O)/C=C/c1cc(F)ccc1OC([2H])([2H])[2H] | 91.6% (inactive)
9 | COc1ccccc1OCC(=O)N1CCCCCC1 | 97.1% (inactive)
10 | Cc1cc(N2CCOCC2)nc(N(CCCNc2ccnc3cc(Cl)ccc23)Cc2ccco2)n1 | 21.7% (inactive)
11 | N#Cc1c(-c2ccc(Cl)cc2)nc(N/N=C/c2cccc(Br)c2)nc1N1CCOCC1 | 76.7% (inactive)
12 | COc1cc(/C=N/n2cnc3oc(-c4ccccc4)cc3c2=N)cc(CN2CCCC2)c1O | 82% (inactive)
13 | COc1cc(-c2csc(NC(=O)c3ccc(N4CCOCC4)c(C(F)(F)F)c3)n2)cc(OC)c1OC | 27.2% (inactive)
14 | O=C(N/N=C/c1ccccc1)C(Oc1ccccc1)c1ccccc1 (centres undefined) | 80.2% (inactive)
15 | COC(=O)[C@H]1CCCN1C[C@@H](O)CN1C(=O)/C(=C\c2cc(OC)c(OC)c(OC)c2)c2ccccc21 | 111% (inactive)
16 | NC(N)=N/N=C/c1ccc(-c2ccc(-c3ccc(Cl)cn3)s2)cc1 | 94.4% (inactive)
17 | CCOC(=O)C1=C(Nc2ccc(OC)cc2)C(N)=NC1=N | 31.9% (inactive)
18 | COc1cc(NCCN(CC(C)C)C2CCCC2)c2ncccc2c1 | -13.9% (active)
19 | O/N=C/c1ccc(O)cc1O | 121% (inactive)
20 | COc1ccc(OC)c(/C=C/c2nc(SCc3ccccc3)n(-c3ccc(Cl)cc3)n2)c1 | 34.4% (inactive)

Row | Compound | growth
21 | c1ccc(CN=C(NCc2ccccc2)NCc2ccccc2)cc1 | -14.8% (active)
22 | CCN1C(=O)N(CC)C2C1NN=c1s/c(=C\c3ccccc3Br)c(=O)n12 (centres undefined) | 27.5% (inactive)
23 | O=C(O)c1ccc(S(=O)(=O)O)cc1 | 103% (inactive)
24 | Nc1ccc(/C=N/Nc2ccnc3c(O)cccc23)c2cccnc12 | 73.6% (inactive)
25 | CCN(CC)CCOc1ccc(/C(=C(\C)c2ccc(OC)c(F)c2)c2ccc(Cl)cc2)cc1 | 81.6% (inactive)
26 | O=C(O)c1cn(C2CC2)c2cc(N3CCN(C(=O)Nc4nc(-c5ccc(Br)cc5)cs4)CC3)c(F)cc2c1=O | 13.7% (inactive)
27 | Cc1ccccc1-c1cc(Cc2ccccc2O)c(=O)[nH]n1 | 170% (inactive)
28 | COc1ccc(CN2CCCC(C(=O)c3ccc(C(F)(F)F)cc3)C2)c(O)c1 (centres undefined) | 12.9% (inactive)
29 | O=C(Nc1ccc(Cl)cc1)c1cc2ccccc2cc1O | 21.4% (inactive) and -6.92% (active)
30 | N#Cc1ccc(-c2ccc(-c3cccs3)o2)cc1F | 6.91% (active)
31 | C/C(=N/NC(=S)Nc1ccccc1)c1nc2ccc(Cl)cc2[nH]1 | -44.3% (active)
32 | COc1cc(C2c3cc4c(cc3C(OC(=O)C[n+]3ccccc3)C3COC(=O)C23)OCO4)cc(OC)c1OC (centres undefined) | 5.13% (active)
33 | c1ccc(Cn2cc3c(c2)-c2oncc2CC3)cc1 | 47.2% (inactive)
34 | COc1ccc(-c2cc(C(=O)N3N=C(c4ccc(N)cc4)CC3c3ccc(Cl)cc3)c3cc(OC)ccc3n2)cc1 (centres undefined) | 95.8% (inactive)
35 | O=S1(=O)N(Cc2ccccc2)[C@@H](Cc2ccccc2)C2O[C@H]2[C@H](Cc2ccccc2)N1Cc1ccccc1 (some centres undefined) | 6.52% (active)
36 | N#Cc1ccc(/C=N/NC(=O)c2[nH]c3ccc(Br)cc3c2-c2ccccc2)s1 | 11.4% (inactive)
37 | NC1=NN=C2N(N)C(=O)c3cnn(-c4ccccc4)c3N2c2nc(-c3ccccc3)cc(-c3ccccc3)c21 | 110% (inactive)
38 | COc1c(F)cc(-n2c(C(=O)N3CC(F)C3)cc3cccnc32)cc1F | 98.4% (inactive)
39 | COc1cc(-c2nc(SCCC(C)C)nc(N3CCOCC3)c2C#N)cc(OC)c1OC | 98.2% (inactive)
